Shown are actives, neighbours in structure and some others; about 2% of the full set was active somewhere.
Granule exo inh = lytic granule exocytosis inhibition | 360,000 tested, 0.66% active | inhibition, % at 10 µM | TALL-104 LAMP-1 surface exposure, flow cytometry; cells stimulated with thapsigargin and PMA | AID 651702;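 active = inhibition above about 55%, limit read from the data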
NOD2-RIPK2 inh = blocks binding of human NOD2 to RIPK2. O43353. CHO BLA complementation NOD2-RIPK2, CCF4 ratio. inhibition, % at 4.98 µM. 360,000 tested, 0.38% active. AID 624267; in the data active = inhibition above about 21%
TLR4 MyD88 comp = inhibitors of human TLR4-MyD88 binding; inhibition, % at 8.4 µM; 200,000 tested, 0.18% active; AID 861; HeLa CL3-4 TLR4/MyD88 BLA complementation, FRET ratio; in the data active = inhibition above about 25%
ABHD5 PLIN5 PPI = blocks binding of human ABHD5 to perilipin-5 | Q00G26+Q8WTS1 | Split G. princeps luciferase complementation, luminescence, 4 h | inhibition, % at 4 µM | 360,000 tested, 0.78% active | AID 602281;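 active = inhibition above the mean inhibition across every tested compound plus 3 SD, cut at about 22% in these data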
TLR9-MyD88 inh = TLR9-MyD88 interaction inhibition; Q9NR96+Q99836; CHO BLA complementation TLR9-MyD88, CCF4 FRET ratio; inhibition, % at 4.98 µM; 340,000 tested, 0.21% active; AID 504734;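 active = inhibition above the mean over all tested compounds plus 3 SD, cut at about 21% in these data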
B2AR ag = activates human beta-2 adrenergic receptor causing internalization; response, % (concentration not given with the values); Am2.2-beta2AR cells, FAP receptor internalization, flow cytometry; AID 504454; 340,000 tested, 0.43% active; P07550;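 active = response above a set limit, near 3 SD of response in nonfluorescent compounds, cut at about 42% in these data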
ABHD5 PLIN5 conf = ABHD5-PLIN5 interaction inhibition, confirmed; 2,200 tested, 67% active; inhibition, % at 4 µM; biochemical ABHD5-PLIN5 interaction, luminescence; shares compounds with ABHD5 PLIN5 PPI; in the data active = inhibition above about 23%
HNF4 split-luc = counter-screen for ABHD5-PLIN5 inhibitors: HNF4 split-luciferase | 2,200 tested, 77% active | shares compounds with ABHD5 PLIN5 PPI | HNF4 dimerization, luminescence, biochemical | inhibition, % at 4 µM;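 active = mean inhibition across replicate wells exceeding the computed hit threshold, cut at about 13% in these data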;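 also: light from luciferase halves that rejoin when HNF4 fusion proteins dimerize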
Target sequence (P41235 whole entry, looked up, the tested form may be a part): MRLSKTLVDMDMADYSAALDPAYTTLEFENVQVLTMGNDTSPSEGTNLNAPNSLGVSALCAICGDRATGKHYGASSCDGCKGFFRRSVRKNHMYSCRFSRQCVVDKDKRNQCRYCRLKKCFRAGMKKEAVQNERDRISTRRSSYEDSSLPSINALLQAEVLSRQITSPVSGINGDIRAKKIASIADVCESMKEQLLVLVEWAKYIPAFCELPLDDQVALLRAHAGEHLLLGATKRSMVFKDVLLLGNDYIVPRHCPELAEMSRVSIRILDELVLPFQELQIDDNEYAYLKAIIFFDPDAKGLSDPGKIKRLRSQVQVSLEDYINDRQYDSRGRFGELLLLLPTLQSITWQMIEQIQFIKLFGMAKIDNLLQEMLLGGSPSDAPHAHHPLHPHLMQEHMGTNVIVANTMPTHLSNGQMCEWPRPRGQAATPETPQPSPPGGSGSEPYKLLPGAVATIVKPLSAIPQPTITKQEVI
Large screens that a line does not name were inactive (follow-up assays come after a bar, where shown).

CCN(CC)c1ncnc2c1ncn2[C@H]1CN(Cc2cccnc2)C[C@@H](CO)O1	none (no result: TLR4 MyD88 comp, TLR9-MyD88 inh, B2AR ag)
Cc1cc(Cl)ccc1C(O)c1ncc(-c2ccc(F)cc2)[nH]1 (configuration not stated)	none (no result: TLR4 MyD88 comp, TLR9-MyD88 inh, B2AR ag)
CC(C)=CCCC(C)c1cc(C(=O)NCCc2ccc(O)cc2)c(N)s1 (configuration not stated)	none (no result: TLR4 MyD88 comp, TLR9-MyD88 inh, B2AR ag)
CCOC(=O)C1=CCN(S(=O)(=O)c2ccc(C)cc2)C1c1cccc(Br)c1 (configuration not stated)	none (no result: TLR4 MyD88 comp, TLR9-MyD88 inh, B2AR ag)
CC(C)C[C@H]1CN([C@@H](CC(C)C)CN2CCC[C@@H]2CN2C(=S)NC[C@@H]2Cc2ccc(O)cc2)C(=S)N1CCc1ccccc1	none (no result: TLR4 MyD88 comp, TLR9-MyD88 inh, B2AR ag)
CCCCCc1cc(=O)oc2c(C(CCN3CCCCC3)c3ccc4c(c3)OCO4)c(OC)cc(OC)c12 (configuration not stated)	none (no result: TLR4 MyD88 comp)
O=C(NNc1c2ccccc2nc2ccccc12)c1ccccc1O	Granule exo inh 108, ABHD5 PLIN5 PPI 26, B2AR ag 53 | ABHD5 PLIN5 conf 25 | HNF4 split-luc 18
COc1cc2nc(N(CCN(C)C)C(=O)c3ccc4ccccc4c3)sc2cc1OC	none (no result: TLR4 MyD88 comp)
COc1ccc2c(c1OC)C(CC(C)=O)N1CCc3cc4c(cc3C1C2=O)OCO4 (configuration not stated)	none (no result: TLR4 MyD88 comp, TLR9-MyD88 inh, B2AR ag)
Cc1ccc(NC(=O)Cn2c(=O)n(Cc3ccco3)c(=O)c3ccccc32)c(C)c1	none
O=c1c2ccccc2sn1-c1nccs1	Granule exo inh 85.3, ABHD5 PLIN5 PPI 81.0 (no result: TLR9-MyD88 inh) | ABHD5 PLIN5 conf 86.5 | HNF4 split-luc 118.0
O=C(Cn1c(=O)n(Cc2ccco2)c(=O)c2ccccc21)Nc1cccc(Cl)c1	ABHD5 PLIN5 PPI 42 | ABHD5 PLIN5 conf inactive | HNF4 split-luc inactive
CCOC(=O)C1=CCC(c2ccc(N(CC)CC)cc2)N(S(=O)(=O)c2ccc(C)cc2)C1c1ccc([N+](=O)[O-])cc1 (configuration not stated)	none (no result: TLR4 MyD88 comp, TLR9-MyD88 inh, B2AR ag)
CCCc1nc2sc3ccccc3c(=O)c2c(=O)n1Cc1ccco1	ABHD5 PLIN5 PPI 28 | ABHD5 PLIN5 conf 52 | HNF4 split-luc 74
O=C(Nc1ccccc1O)c1ccc(C(=O)c2ccccc2)o1	none (no result: TLR4 MyD88 comp)
CCN(CCCc1ccccc1)CCCc1ccccc1	ABHD5 PLIN5 PPI 37.9 (no result: TLR4 MyD88 comp) | ABHD5 PLIN5 conf 74.3 | HNF4 split-luc 32.8
COc1ccccc1CN1CC(C(=O)N(Cc2cnn(C)c2)C(C)C)CCC1=O (configuration not stated)	none (no result: TLR4 MyD88 comp)
COc1ccc(C2=Nc3ccccc3N(C(=O)c3cnccn3)C2C(=O)NC2CCCC2)cc1 (configuration not stated)	none (no result: TLR4 MyD88 comp, TLR9-MyD88 inh, B2AR ag)
CN(C)c1ccc(C=c2c3cc([N+](=O)[O-])ccc3n3c2cc(-c2ccccc2)[n+]3C)cc1	ABHD5 PLIN5 PPI 26 (no result: TLR4 MyD88 comp) | ABHD5 PLIN5 conf 101 | HNF4 split-luc 48
Cc1ccc(-c2cc(C(=O)N/N=C/C(Br)=C/c3ccccc3)n[nH]2)o1	ABHD5 PLIN5 PPI 27 | ABHD5 PLIN5 conf inactive | HNF4 split-luc 39
COc1ccc(-c2oc3ncnc(NCCN4CCOCC4)c3c2-c2ccc(OC)cc2)cc1	none
O=[S@]1Oc2ccccc2-c2ccccc21	ABHD5 PLIN5 PPI 25 (no result: TLR4 MyD88 comp) | ABHD5 PLIN5 conf 83 | HNF4 split-luc 99
Cc1cc(C)nc(Nc2nc(C(N)c3ccccc3)cs2)n1 (configuration not stated)	none (no result: TLR4 MyD88 comp, TLR9-MyD88 inh, B2AR ag)
CCOc1ccccc1/C=C/c1nc2ccccc2[nH]c1=O	ABHD5 PLIN5 PPI 27 (no result: TLR4 MyD88 comp) | ABHD5 PLIN5 conf 50 | HNF4 split-luc 46
O=C1/C(=C/c2ccncc2)Oc2cc(OS(=O)(=O)c3ccccc3)ccc21	none (no result: TLR4 MyD88 comp)
O=C/C(=C\Nc1ccccn1)c1nc2ccccc2o1	ABHD5 PLIN5 PPI 23.9 | ABHD5 PLIN5 conf inactive | HNF4 split-luc 26.6
CC(=O)Cc1cc(O)c2ccccc2c1OC(=O)c1ccccc1	ABHD5 PLIN5 PPI 66.8 | ABHD5 PLIN5 conf 83.8 | HNF4 split-luc 53.9
CC1(C(=O)NCc2ccc(C(F)(F)F)cc2)CCN1Cc1ccc(-c2ccccc2)o1 (configuration not stated)	ABHD5 PLIN5 PPI 31 (no result: TLR4 MyD88 comp, TLR9-MyD88 inh, B2AR ag) | ABHD5 PLIN5 conf inactive | HNF4 split-luc 25
